WRN helicase inh-1: inhibitors of human WRN helicase; AID 651768; 360,000 tested, 0.46% active; Potency, µM (series often up to 114 µM), inactives show top-dose activity change, negative = inhibition, hits mostly inhibitors; WRN helicase unwinding, fluorescent forked duplex, kinetic; further: on the % scale 0 is the no-effect control and ±100 the full control effect; nearly all actives have a fitted effect of over 55% in size
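WRN at 20 nM final preincubated with compound 15 min at room temperature; reaction started with 100 nM fluorophore/quencher forked duplex oligonucleotide and 2 mM ATP final. Unwinding followed kinetically by red fluorescence (ex 525, em 598 nm).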
FEN1 inh: inhibitors of human flap endonuclease 1; P39748; Recombinant FEN1 flap cleavage, fluorescence, 15 min; Potency, µM (titrated, usually from 114 µM), for the others: at the highest dose activity change, negative = inhibition, usual class: inhibitors; 390,000 tested, 0.35% active; AID 588795; further: on the % scale 0 is the no-effect control and ±100 the full control effect; nearly all actives have a fitted effect of over 65% in size
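FEN1 at 10 nM, compound pretreatment for 15 min (room temperature), 50 nM final substrate to initiate; endpoint reads at 0 and 15 min; DMSO-only plates used as vehicle background.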
RECQ1 inh: inhibitors of human RECQ1 DNA helicase | AID 2549 | RECQ1 DNA unwinding, red fluorescence kinetic read | 240,000 tested, 0.54% active | Potency, µM (series often up to 57.3 µM), inactives show at the top dose activity, negative = inhibition, usual class: inhibitors;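 further: plate controls were vehicle for no effect and no enzyme for full effect; nearly all actives have a fitted effect of over 30% in size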
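RECQ1T1 50 nM; forked duplex (20 bp + 30-nt ss tails) 200 nM, ATP 2 mM final; pH 8.0, 2 mM MgCl2, 2.5 ug/ml poly(dI-dC); 15 min compound preincubation; discontinuous kinetic read over 2 h at RT.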
APE1 inh: APE1 (human) endonuclease inhibition. P27695. recombinant APE1, TAMRA/BHQ-2 abasic DNA cleavage fluorescence. Potency, µM (highest dose often 65.8 µM), for the others: at the highest dose activity change, negative = inhibition, hits mostly inhibitors. 350,000 tested, 0.35% active. AID 2517;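 further: plate controls were vehicle for no effect and reference inhibitor for full effect; nearly all actives have a fitted effect of over 55% in size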
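Activity was derived from the fluorescence gain between first and third kinetic reads (60 s intervals, ex 525/em 598 nm) after 50 nM THF-abasic TAMRA/BHQ-2 duplex was added to 0.75 nM APE1 preincubated 15 min with compound.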
L3MBTL1 block: inhibitors of human L3MBTL1; Q9Y468; AlphaScreen L3MBTL1–H3K9me1 peptide binding; Potency, µM (highest dose often 57.1 µM), without a hit: at the highest dose activity, negative = inhibition, hits mostly inhibitors; 230,000 tested, 0.66% active; AID 485360; further: on the % scale 0 is the no-effect control and ±100 the full control effect; nearly all actives have a fitted effect of over 60% in size
Target sequence (Q9Y468 whole entry, looked up): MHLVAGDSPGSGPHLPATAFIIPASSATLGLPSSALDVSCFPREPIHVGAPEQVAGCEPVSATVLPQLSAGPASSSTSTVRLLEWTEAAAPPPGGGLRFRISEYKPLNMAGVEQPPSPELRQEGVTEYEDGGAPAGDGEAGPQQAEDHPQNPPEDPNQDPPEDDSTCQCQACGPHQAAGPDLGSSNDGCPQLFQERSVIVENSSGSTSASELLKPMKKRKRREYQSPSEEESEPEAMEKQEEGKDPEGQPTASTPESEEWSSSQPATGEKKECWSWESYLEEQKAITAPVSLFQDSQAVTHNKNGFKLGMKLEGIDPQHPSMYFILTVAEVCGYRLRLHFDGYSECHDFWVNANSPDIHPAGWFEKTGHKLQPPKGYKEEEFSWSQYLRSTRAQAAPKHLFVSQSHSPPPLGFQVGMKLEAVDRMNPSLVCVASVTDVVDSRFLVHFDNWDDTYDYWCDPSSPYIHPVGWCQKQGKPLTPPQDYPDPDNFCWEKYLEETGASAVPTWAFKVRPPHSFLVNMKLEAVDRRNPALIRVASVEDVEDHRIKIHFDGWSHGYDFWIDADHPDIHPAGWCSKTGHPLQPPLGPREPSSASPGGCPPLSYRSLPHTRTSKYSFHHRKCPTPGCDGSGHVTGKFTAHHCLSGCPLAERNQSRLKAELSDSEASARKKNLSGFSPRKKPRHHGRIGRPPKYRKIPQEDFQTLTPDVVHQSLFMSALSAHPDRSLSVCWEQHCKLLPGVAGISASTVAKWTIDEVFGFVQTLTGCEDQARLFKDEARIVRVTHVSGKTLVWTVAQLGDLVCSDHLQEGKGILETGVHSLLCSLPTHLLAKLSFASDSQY
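AlphaScreen assay: L3MBTL1 (50 nM final) was preincubated 30 min at room temperature with biotinylated H3(1-15)K9me1 peptide (75 nM final), then 30 min with library compounds; streptavidin donor and nickel chelate acceptor beads (10 ug/mL final) added, 30 min dark.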
BLM helicase inh-1: blocks DNA unwinding by human BLM helicase; AID 2528; recombinant BLM DNA unwinding, fluorescence dequenching; P54132; Potency, µM (highest dose often 56.1 µM), for the others: at the top dose activity change, negative = inhibition, hits mostly inhibitors; 350,000 tested, 0.2% active;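 further: plate controls were vehicle for no effect and no enzyme for full effect; nearly all actives have a fitted effect of over 35% in size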
WRN helicase inh-2: WRN helicase inhibition, cherry-pick retest; shares compounds with WRN helicase inh-1; WRN helicase DNA unwinding, fluorescence kinetic; Potency, µM (doses to about 57.1 µM), for the others: at the highest dose activity, negative = inhibition, hits mostly inhibitors; 610 tested, 63% active; AID 720497; further: nearly all actives have a fitted effect of over 65% in size
TO displacement: binds DNA, flagged in WRN inhibitor counterscreen; thiazole orange DNA binding displacement, fluorescence; Potency, µM (highest dose often 57.1 µM), without a hit: at the highest dose activity change, negative = inhibition, actives largely listed as inhibitors; 610 tested, 10% active; shares compounds with WRN helicase inh-1;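 further: drop in dye fluorescence marks compound binding to DNA; on the % scale 0 is the no-effect control and ±100 the full control effect; nearly all actives have a fitted effect of over 60% in size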
BLM helicase inh-2: counter-screen for WRN helicase inhibitors: human BLM helicase inhibition | Potency, µM (series often up to 57.1 µM), without a hit: at the highest dose activity change, negative = inhibition, usual class: inhibitors | 610 tested, 60% active | shares compounds with WRN helicase inh-1 | Recombinant BLM helicase DNA unwinding, red fluorescence; further: nearly all actives have a fitted effect of over 60% in size
* hit, by the source's call; i = inactive; ? = inconclusive; / = no result shown; [ ] = remark or other dose. This is a sample that favours compounds with a hit; in the whole collection about 1% have one here. The call rests on the fitted dose curve; in most records, active means well fitted curve in the direction sought with a large enough effect; inconclusive means small, poorly fitted or top-dose-only effect, or another doubt; inactive means no such curve, though single readings can be large; an effect the other way counts as inactive or inconclusive. Potency means the concentration at half of the fitted maximal effect.

SMILES | WRN helicase inh-1 | FEN1 inh | RECQ1 inh | APE1 inh | L3MBTL1 block | BLM helicase inh-1 | WRN helicase inh-2 | TO displacement | BLM helicase inh-2
Cc1ccc(-c2ccc(/C=C3\C(=O)ON=C3c3ccccc3)o2)c([N+](=O)[O-])c1 | 40µM* | -13% | 0% | 1% | -2% | -11% | 22µM* | ? | 22µM*
COc1ccc([N+](=O)[O-])c(S(=O)(=O)c2ccccc2)n1 | 32µM* | 2% | -16% | -3% | 0% | 2% | ? | -8% | -19%
CCOc1ccccc1CNC(=O)CN1C(=O)CCn2nc(-c3cn(C)c4ccccc34)cc21 | / | 1% | / | / | / | 1% | / | / | /
COc1cccc(/C=C2/C(=O)NN(c3ccc(Br)cc3)C2=O)c1O | 0.67µM* | -8% | / | -3% | 5% | -7% | 17µM* | -23% | 6.8µM*
O=C(O)c1ccc(-n2cccc2/C=C2/SC(=O)N(CC(=O)N3CCCC3)C2=O)cc1 | 20µM* | 40µM* | / | 3.4µM* | / | -6% | 6.8µM* | 6% | 3µM*
CCCCCCn1c(=O)n2n(c1=O)C[C@]1(OC(=O)NCc3ccco3)CN(S(=O)(=O)c3ccc(C)cc3)C[C@]1(O)C2 | -6% | / | / | / | / | / | / | / | /
N#Cc1c(-c2cccc(O)c2)no[n+]1[O-] | / | / | / | -3% | / | / | / | / | /
N#C/C(=C/c1ccc(O)c(O)c1)c1nc2ccccc2[nH]1 | 35µM* | ? | / | -32% | / | ? | 6.1µM* | 28% | 8.6µM*
COCCCNc1nc2cc(OC)c(OC)cc2c2nc(-c3ccccc3)nn12 | -4%[57.1 µM] | 0% | / | 5% | / | -3% | / | / | /
CN(C)c1ccc(C=C2C=C(c3ccccc3)OC2=O)cc1 | -15% | / | / | / | / | / | / | / | /
O=C(O)c1[nH]c2ccccc2c1C(c1cc(Cl)cc([N+](=O)[O-])c1O)c1c(C(=O)O)[nH]c2ccccc12 | 45µM* | 79µM* | / | -2% | -27% | -5% | 22µM* | -11% | ?
O=c1oc2cc([N+](=O)[O-])ccc2nc1/C=C(O)/C=C/c1ccccc1 | / | / | -4% | 3% | / | ? | / | / | /
Oc1ccc(Br)cc1CNc1cccc2cccnc12 | 5% | ? | / | 9% | -3%[2.29 µM] | -11% | / | / | /
COc1ccccc1OCc1nnc(SCC(=O)NCc2ccco2)n1Cc1ccco1 | ? | ? | -20% | ? | ? | -21% | 19µM* | -4% | 12µM*
C/C(=N/Nc1ccc(C(=O)O)cc1)c1ccc2c(c1)Nc1ccccc1S2 | -5%[11.6 µM] | -22% | / | / | / | / | / | / | /
O=C(O)CCC(=O)c1ccc(C2CCCCCC2)cc1 | -1% | / | / | / | / | / | / | / | /
COc1cc(/C=C2/C(=O)c3cccc([N+](=O)[O-])c3C2=O)c(Br)cc1O | 4.2µM* | ? | 25µM* | ? | -15% | -19% | ? | ? | ?
N#Cc1nonc1-c1ccccc1 | / | / | / | 2% | / | / | / | / | /
N#Cc1c(SCC(=O)N2CCCCC2)nsc1SCC(=O)N1CCCCC1 | -4% | -7% | -4% | -2% | / | -3% | / | / | /
CCN(CC)c1ccc(/C=C2/C(=O)c3ccc(C(=O)O)cc3C2=O)cc1 | 35µM* | ? | -19% | ? | 25µM* | -7% | 24µM* | 96% | ?
COc1ccc(/C=C2\C(=O)ON=C2c2ccccc2)cc1 | 32µM* | -10% | / | 20% | / | -5% | -23% | -4% | -25%
O=C(O)c1ccccc1-c1ccc(/C=C2\SC(=O)N(c3ccccc3)C2=O)o1 | -6%[11.6 µM] | -14% | / | -3% | -28% | -8% | / | / | /
S=c1[nH]nc(-c2ccccn2)n1/N=C/c1ccccc1 | 4% | -2% | i | 17% | ? | 4% | / | / | /
CC(=O)c1ccc(NC(=O)COC(=O)c2ccccc2N=Nc2ccc(N(C)C)cc2)cc1 | -16% | -4% | -2% | 3% | ? | -8% | / | / | /
COCCNC(=O)C1CCCN(C(=O)c2sccc2C)CC1 (stereo not given) | -5% | / | / | / | / | / | / | / | /
SMILES | WRN helicase inh-1 | FEN1 inh | RECQ1 inh | APE1 inh | L3MBTL1 block | BLM helicase inh-1 | WRN helicase inh-2 | TO displacement | BLM helicase inh-2
CC1(C)c2ccccc2N(CC(N)=O)C12C=Cc1ccccc1O2 (stereo not given) | -19% | -2% | -7% | 3% | -10% | -5% | / | / | /
O=[N+]([O-])c1c(Nc2ccc(O)cc2)cc(Cl)c2nonc12 | ? | ? | / | 2% | / | -4% | ? | 34µM* | ?
O=C(ONc1ccc(N=NC(=O)c2ccccc2O)cc1)c1ccccc1 | ? | 2% | ? | 1% | -8% | -6% | 22µM* | 27µM* | 14µM*
CCOC(=O)C1CCN(c2cc(C)nc3c(-c4ccccc4OC)c(C)nn23)CC1 | / | -20% | / | / | / | 2% | / | / | /
Cc1cc(Br)ccc1NC(=O)CCSc1ccccc1 | -11% | -3% | -4% | -5% | -1% | -1% | / | / | /
NC(=O)C1CCN(C2=C(Cl)C(=O)c3ccccc3C2=O)CC1 | -23%[57.1 µM] | ? | 2% | 1% | ? | -10% | / | / | /
COc1cc(/C=C2\SC(=S)N(Nc3ncc(C(F)(F)F)cc3Cl)C2=O)ccc1O | 32µM* | ? | 28µM* | ? | / | -20% | 7.6µM* | -25% | 6.1µM*
COc1ccc(NC(=O)/C(Cl)=C(/Cl)S(=O)(=O)Cc2ccccc2)cn1 | 12µM* | -16% | -22% | 0% | / | -7% | ? | -11% | -30%
CC(C)Cc1ccc(C(C)/C=C2/CCC(CN3CCCCC3)C2=O)cc1 (stereo not given) | 35µM* | -20% | / | / | / | / | -27% | -6% | ?
COc1cc(/C=C2\C(=O)N(CCC#N)N=C2C)ccc1OCC(=O)Nc1ccccc1 | ? | ? | 4% | -4% | -15% | -1% | ? | -4% | 17µM*

Screening results deposited in PubChem by National Center for Advancing Translational Sciences (NCATS).
